PubChem BioAssay (NCI)
About 83,000 compounds went through this panel and 20% of them were active in at least one assay; those are over-represented in the sample as a whole.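 48-hour exposure, single concentration, 96-well plates; percent growth endpoint where 0 means no net growth. Active: below 10.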 The source made the active and inactive calls.

Legend:
Assay in all cases: NCI-60 one-dose screen, 48 h (100 = growth as untreated, 0 = no growth, -100 = all killed)
[1] = tested on: SK-MEL-2 melanoma; details: 10 µM unless noted
[2] = tested on: EKVX NSCLC; details: 10 µM unless noted
[3] = tested on: SN12C renal; details: 10 µM unless noted
[4] = tested on: UO-31 renal; details: 10 µM unless noted
[5] = tested on: TK-10 renal; details: 10 µM unless noted
[6] = tested on: ACHN renal; details: 10 µM unless noted
[7] = tested on: CAKI-1 renal; details: 10 µM unless noted
[8] = tested on: A498 renal; details: 10 µM unless noted
[9] = tested on: CCRF-CEM leukemia; details: 10 µM unless noted
[10] = tested on: MOLT-4 leukemia; details: 10 µM unless noted
[11] = tested on: SR leukemia; details: 10 µM unless noted
[12] = tested on: RPMI-8226 leukemia; details: 10 µM unless noted
[13] = tested on: OVCAR-8 ovarian; details: 10 µM unless noted
[14] = tested on: OVCAR-5 ovarian; details: 10 µM unless noted
[15] = tested on: OVCAR-4 ovarian; details: 10 µM
[16] = tested on: IGROV1 ovarian; details: 10 µM unless noted
[17] = tested on: OVCAR-3 ovarian; details: 10 µM unless noted
[18] = tested on: HS 578T breast; details: 10 µM unless noted
[19] = tested on: NCI/ADR-RES ovarian; details: 10 µM unless noted
[20] = tested on: SK-OV-3 ovarian; details: 10 µM unless noted

Measured: growth

CC(C)(C)c1cc(C(=O)Nc2ccc(C(=O)NCCN)cc2)cc(C(C)(C)C)c1
inactive: [1] 60.3% | [2] 71.2% | [3] 12.8% | [4] 69.5% | [5] 90.9% | [6] 44.4% | [7] 71.7% | [8] 13.1% | [10] 10.9% | [12] 15.6% | [13] 72.2% | [14] 49.3% | [15] 62.3% | [16] 52.9% | [17] 54.6% | [18] 81.7% | [19] 92.4%
active: [9] 3.44% | [11] -40.4%

C[n+]1c2ccccc2nc2c(N)cc(N)cc21
inactive: [1] 121% | [2] 65.9% | [4] 78.3% | [5] 126% | [6] 96.7% | [7] 111% | [8] 121% | [9] 58.8% | [10] 34.8% | [11] 38.3% | [12] 80.2% | [13] 41.6% | [14] 101% | [15] 72.5% | [16] 70.1% | [17] 15.2% | [18] 55.5% | [19] 92.9%
active: [3] 5.51%

Cc1c(Cn2cc(COc3ccc(Br)cc3)nn2)c(C)c(Cn2cc(COc3ccc(Br)cc3)nn2)c(C)c1Cn1cc(COc2ccc(Br)cc2)nn1
inactive: [1] 87.9% | [2] 99.5% | [3] 92.6% | [4] 85.5% | [5] 67.4% | [6] 66.7% | [7] 75.1% | [8] 80.6% | [9] 83% | [10] 103% | [11] 63.2% | [12] 97.9% | [13] 95.1% | [14] 96.8% | [15] 87.3% | [16] 90.7% | [17] 88.7% | [18] 96.8% | [19] 101%

c1cc2ccc3cc2cc1CNCCN1CCNCc2ccc4ccc(cc4c2)CNCCN(CCNC3)CCNCc2ccc3ccc(cc3c2)CNCC1
inactive: [2] 48.7% | [4] 82.4% | [5] 75.2% | [6] 91.2% | [7] 93.8% | [8] 100% | [9] 51% | [11] 10.1% | [13] 69.3% | [16] 21.9% | [18] 48.4% | [19] 99%
active: [1] -9.83% | [3] 1.52% | [10] 8.03% | [12] 7.69% | [14] 0.497% | [15] -7.14% | [17] -1.21%

Cc1ccc(-c2cc(-c3ccc(C)cc3)nc(NCCNc3ccnc4cc(Cl)ccc34)n2)cc1
active: [1] -72.6% | [3] -88.3% | [4] -68.5% | [5] -49.2% | [6] -87.5% | [7] -47.8% | [9] 2.06% | [10] -29.6% | [11] 2.87% | [12] -22% | [13] -53.4% | [14] -34.9% | [15] -31.4% | [16] -66.2% | [17] -80.3% | [18] -46.7% | [19] -63.1%
inactive: [2] 24.6% | [8] 68.4%

CC[C@]12C=CCN3CC[C@@]4(c5ccc(OC)cc5N(C)[C@H]4[C@@](O)(C(=O)OC)[C@@H]1OC(=O)CCC(=O)O[C@H]1CC[C@H]4[C@@H]5CCC6=CC(=O)CC[C@@H]6[C@H]5CC[C@]14C)[C@@H]32
active: [1] -79.8% [100 µM] | [3] 7.65% [100 µM] | [4] -7.86% [100 µM] | [6] -0.641% [100 µM] | [7] 6.42% [100 µM] | [8] -15.8% [100 µM] | [9] 5.61% [100 µM] | [10] -6.15% [100 µM] | [12] -22.1% [100 µM] | [16] -46.3% [100 µM] | [17] 8.48% [100 µM] | [18] 4.75% [100 µM]
inactive: [2] 16.1% [100 µM] | [5] 12.4% [100 µM] | [11] 10.5% [100 µM] | [13] 26.4% [100 µM] | [14] 23.7% [100 µM] | [20] 13.2% [100 µM] | [19] 10.8% [100 µM]

C#C[C@]1(O)CC[C@H]2[C@@H]3CC=C4c5nc(Nc6ccccn6)sc5CC[C@]4(C)[C@H]3CC[C@@]21C
active: [1] -29.6% | [2] 2.77% | [4] -24.4% | [7] -37.6% | [8] -49% | [9] 0.227% | [10] -11.8% | [11] 8.66% | [12] -45.6% | [18] -16.8%
inactive: [3] 32.1% | [5] 12.3% | [6] 21.6% | [13] 27.6% | [14] 30.1% | [15] 16.1% | [16] 32.7% | [17] 20.8% | [19] 22.6%

Brc1ccc(-c2nnc3c4[nH]ccc4ncn23)cc1
inactive: [1] 92.2% | [2] 77.5% | [3] 90.5% | [4] 58.6% | [5] 89.4% | [6] 78.7% | [7] 87.3% | [8] 70.6% | [9] 97.3% | [10] 77.2% | [11] 82.1% | [12] 84.4% | [13] 95.3% | [14] 113% | [20] 93.2% | [16] 69.6% | [17] 85.7% | [18] 93.6%

CC(C)C1=NOC(=O)C1=Cc1cn(-c2cccnc2)nc1-c1ccccc1
inactive: [1] 111% | [2] 100% | [3] 87.5% | [4] 89.7% | [5] 101% | [6] 99.2% | [7] 78% | [8] 99.2% | [9] 11.4% | [10] 11.8% | [13] 89.9% | [14] 100% | [20] 104% | [16] 102% | [17] 108% | [18] 106% | [19] 110%
active: [11] -22.5% | [12] -16.6%

C[C@]12CCc3c(ccc4cc(O)ccc34)[C@@H]1CC[C@H]2O
inactive: [1] 101% | [2] 56.9% | [3] 87.6% | [4] 87.2% | [5] 102% | [6] 103% | [7] 87.8% | [8] 85% | [9] 90.4% | [10] 95.1% | [11] 74.3% | [12] 94.6% | [13] 103% | [14] 107% | [20] 121% | [16] 110% | [17] 94.9% | [18] 29.8% | [19] 101%

O=C(N=c1n(-c2ccccc2)nc2n1CCN2C1=NCCN1)c1ccc(Cl)cc1
inactive: [1] 106% | [2] 93.9% | [3] 80.1% | [4] 57.9% | [5] 89.5% | [6] 96.7% | [7] 79.2% | [8] 68.3% | [9] 77.8% | [10] 77.7% | [11] 43.6% | [12] 91.9% | [13] 98.7% | [14] 95.9% | [20] 90.2% | [16] 58% | [17] 91.7% | [18] 93.1% | [19] 93.6%

O=C1Nc2ccccc2/C1=C/C(=O)c1ccc(N2CCCCC2)cc1
active: [9] 5.19% | [10] -6.75%
inactive: [1] 113% | [2] 106% | [3] 73.5% | [4] 47.4% | [5] 85.8% | [6] 27.6% | [7] 63.8% | [8] 95.8% | [11] 16.9% | [12] 26.9% | [13] 54.9% | [14] 104% | [20] 100% | [16] 50% | [17] 10.4% | [18] 93.4% | [19] 90.3%

C#CCNC(=O)CC[C@@H](C)[C@H]1CC[C@H]2[C@@H]3CC[C@@H]4CC(=O)CC[C@]4(C)[C@H]3CC[C@]12C
inactive: [11] 24.9% [100 µM] | [20] 11.3% [100 µM]
active: [1] -57.1% [100 µM] | [2] -31.8% [100 µM] | [3] -72% [100 µM] | [4] -92.6% [100 µM] | [5] -16.8% [100 µM] | [6] -86.2% [100 µM] | [7] -59.4% [100 µM] | [8] -23.9% [100 µM] | [9] -34% [100 µM] | [10] -18.4% [100 µM] | [12] -32.9% [100 µM] | [13] -21.7% [100 µM] | [14] -45.4% [100 µM] | [16] -64% [100 µM] | [17] -72.6% [100 µM] | [18] -28.3% [100 µM] | [19] -28.7% [100 µM]

CCOC(=O)c1cc(C#N)n2ncc3ccccc3c12
inactive: [1] 108% | [2] 94.9% | [3] 95.3% | [4] 84.1% | [5] 91.4% | [6] 91.6% | [7] 86.5% | [8] 72.4% | [9] 106% | [10] 89.7% | [11] 98.4% | [12] 105% | [13] 97.7% | [14] 84.7% | [20] 107% | [16] 92.4% | [17] 103% | [18] 98.3% | [19] 97.7%

CSc1nc(N)c(N=Nc2ccc(S(=O)(=O)Nc3nnc(C)s3)cc2)c(=O)[nH]1
inactive: [1] 113% | [2] 155% | [3] 92.1% | [4] 76.9% | [5] 108% | [6] 102% | [7] 139% | [8] 97.7% | [9] 128% | [10] 106% | [11] 110% | [12] 132% | [13] 103% | [14] 113% | [20] 96.9% | [16] 126% | [17] 106% | [18] 89.4% | [19] 113%
